Test results: ChEMBL document CHEMBL1961873, “Compounds: GSK PKIS; Assays: Nanosyn kinase panel” (2012)

Tests used:
[1] = tested on: Epidermal growth factor receptor (Homo sapiens), P00533 [T790M]; details: at 1 µM
[2] = tested on: Epidermal growth factor receptor (Homo sapiens), P00533 [L858R,T790M]; details: at 0.1 µM
[3] = tested on: Epidermal growth factor receptor (Homo sapiens), P00533 [L858R,T790M]; details: at 1 µM
[4] = target: Ephrin type-A receptor 2 (Homo sapiens) (UniProt P29317); details: at 0.1 µM
[5] = target: Ephrin type-A receptor 2 (Homo sapiens) (UniProt P29317); details: at 1 µM
[6] = target: T1, Ephrin type-A receptor 3 (Homo sapiens) (UniProt P29320); details: at 0.1 µM
T1 sequence (whole entry): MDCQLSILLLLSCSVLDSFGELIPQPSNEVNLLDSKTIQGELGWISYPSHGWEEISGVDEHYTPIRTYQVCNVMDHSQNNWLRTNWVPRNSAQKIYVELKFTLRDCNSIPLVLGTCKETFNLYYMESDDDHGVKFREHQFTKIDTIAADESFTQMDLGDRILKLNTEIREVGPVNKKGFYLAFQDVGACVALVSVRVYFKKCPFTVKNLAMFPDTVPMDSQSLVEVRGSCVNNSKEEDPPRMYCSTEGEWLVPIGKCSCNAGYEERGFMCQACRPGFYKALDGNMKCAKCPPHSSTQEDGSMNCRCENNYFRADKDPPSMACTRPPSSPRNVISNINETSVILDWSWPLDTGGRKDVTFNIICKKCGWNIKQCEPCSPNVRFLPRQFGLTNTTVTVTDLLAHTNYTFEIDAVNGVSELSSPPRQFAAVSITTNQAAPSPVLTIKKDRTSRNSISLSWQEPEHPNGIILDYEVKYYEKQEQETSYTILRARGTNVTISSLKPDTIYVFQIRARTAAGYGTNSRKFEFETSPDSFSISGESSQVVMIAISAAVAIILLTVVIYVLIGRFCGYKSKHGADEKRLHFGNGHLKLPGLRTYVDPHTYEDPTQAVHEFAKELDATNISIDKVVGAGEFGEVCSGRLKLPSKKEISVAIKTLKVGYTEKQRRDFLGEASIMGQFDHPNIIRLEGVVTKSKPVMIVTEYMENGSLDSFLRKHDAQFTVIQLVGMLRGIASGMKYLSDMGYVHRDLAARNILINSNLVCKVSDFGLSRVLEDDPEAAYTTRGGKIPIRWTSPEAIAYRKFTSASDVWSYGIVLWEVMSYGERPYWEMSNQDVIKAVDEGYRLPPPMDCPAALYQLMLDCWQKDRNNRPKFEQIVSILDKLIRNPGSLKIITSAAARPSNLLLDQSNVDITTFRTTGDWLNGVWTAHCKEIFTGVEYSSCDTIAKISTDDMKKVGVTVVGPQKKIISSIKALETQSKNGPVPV

[7] = target: T1, Ephrin type-A receptor 3 (Homo sapiens); details: at 1 µM
[8] = target: Ephrin type-A receptor 4 (Homo sapiens) (UniProt P54764); details: at 0.1 µM
Ephrin type-A receptor 4 (Homo sapiens), sequence (P54764 whole entry): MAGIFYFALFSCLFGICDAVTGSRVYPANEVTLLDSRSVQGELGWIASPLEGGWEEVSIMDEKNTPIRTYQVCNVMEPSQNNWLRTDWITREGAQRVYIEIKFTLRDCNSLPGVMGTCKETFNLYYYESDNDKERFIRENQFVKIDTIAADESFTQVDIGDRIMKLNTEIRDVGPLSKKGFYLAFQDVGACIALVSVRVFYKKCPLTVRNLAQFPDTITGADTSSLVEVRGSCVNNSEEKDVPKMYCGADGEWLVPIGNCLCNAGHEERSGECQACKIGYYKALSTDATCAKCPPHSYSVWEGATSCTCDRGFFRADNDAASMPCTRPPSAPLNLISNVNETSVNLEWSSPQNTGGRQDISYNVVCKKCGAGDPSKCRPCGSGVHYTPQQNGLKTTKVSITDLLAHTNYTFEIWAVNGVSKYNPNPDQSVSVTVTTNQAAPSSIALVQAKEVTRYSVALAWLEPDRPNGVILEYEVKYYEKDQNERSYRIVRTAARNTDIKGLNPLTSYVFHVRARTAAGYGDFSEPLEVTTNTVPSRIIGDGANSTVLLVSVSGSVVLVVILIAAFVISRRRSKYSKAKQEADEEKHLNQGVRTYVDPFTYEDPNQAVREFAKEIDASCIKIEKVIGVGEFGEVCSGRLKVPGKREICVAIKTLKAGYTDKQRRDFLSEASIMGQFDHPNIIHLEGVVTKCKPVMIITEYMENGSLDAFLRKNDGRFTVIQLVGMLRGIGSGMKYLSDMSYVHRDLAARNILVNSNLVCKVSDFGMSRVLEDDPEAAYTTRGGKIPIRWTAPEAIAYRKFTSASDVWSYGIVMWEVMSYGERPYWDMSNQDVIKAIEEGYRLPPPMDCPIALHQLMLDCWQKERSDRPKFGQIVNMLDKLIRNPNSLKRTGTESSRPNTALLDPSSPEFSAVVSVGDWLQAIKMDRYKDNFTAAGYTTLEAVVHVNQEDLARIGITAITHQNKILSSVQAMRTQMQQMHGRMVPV

[9] = target: Ephrin type-A receptor 4 (Homo sapiens) (UniProt P54764); details: at 1 µM
[10] = target: T2, Ephrin type-B receptor 2 (Homo sapiens) (UniProt P29323); details: at 0.1 µM
T2 sequence (whole entry): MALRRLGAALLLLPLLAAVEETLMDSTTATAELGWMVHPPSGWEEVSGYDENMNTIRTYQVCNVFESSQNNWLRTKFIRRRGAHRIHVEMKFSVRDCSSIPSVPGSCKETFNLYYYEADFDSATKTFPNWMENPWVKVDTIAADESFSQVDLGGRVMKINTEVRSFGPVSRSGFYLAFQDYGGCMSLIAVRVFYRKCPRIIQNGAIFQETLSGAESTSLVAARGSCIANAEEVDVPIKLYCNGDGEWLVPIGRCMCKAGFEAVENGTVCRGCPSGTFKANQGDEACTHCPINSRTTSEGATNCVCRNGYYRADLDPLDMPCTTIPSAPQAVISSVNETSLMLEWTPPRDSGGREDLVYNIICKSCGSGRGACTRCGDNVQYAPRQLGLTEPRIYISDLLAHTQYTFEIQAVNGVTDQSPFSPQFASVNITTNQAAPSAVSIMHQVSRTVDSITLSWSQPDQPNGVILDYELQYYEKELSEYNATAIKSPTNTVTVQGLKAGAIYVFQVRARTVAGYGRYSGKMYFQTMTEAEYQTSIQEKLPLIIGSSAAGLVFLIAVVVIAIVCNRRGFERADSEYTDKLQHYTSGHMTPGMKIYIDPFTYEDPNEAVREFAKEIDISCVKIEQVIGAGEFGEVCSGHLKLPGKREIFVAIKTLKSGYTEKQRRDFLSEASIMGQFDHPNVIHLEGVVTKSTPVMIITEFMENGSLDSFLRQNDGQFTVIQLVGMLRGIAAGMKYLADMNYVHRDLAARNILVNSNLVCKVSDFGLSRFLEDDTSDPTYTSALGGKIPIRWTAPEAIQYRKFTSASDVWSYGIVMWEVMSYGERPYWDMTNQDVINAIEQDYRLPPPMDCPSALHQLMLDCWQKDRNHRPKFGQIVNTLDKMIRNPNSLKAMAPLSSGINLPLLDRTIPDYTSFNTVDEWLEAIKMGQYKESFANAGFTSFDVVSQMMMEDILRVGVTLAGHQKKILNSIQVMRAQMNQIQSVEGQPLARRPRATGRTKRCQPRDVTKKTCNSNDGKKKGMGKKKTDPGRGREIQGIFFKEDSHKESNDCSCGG

[11] = target: T2, Ephrin type-B receptor 2 (Homo sapiens); details: at 1 µM
[12] = target: T3, Ephrin type-B receptor 3 (Homo sapiens) (UniProt P54753); details: at 0.1 µM
T3 sequence (whole entry): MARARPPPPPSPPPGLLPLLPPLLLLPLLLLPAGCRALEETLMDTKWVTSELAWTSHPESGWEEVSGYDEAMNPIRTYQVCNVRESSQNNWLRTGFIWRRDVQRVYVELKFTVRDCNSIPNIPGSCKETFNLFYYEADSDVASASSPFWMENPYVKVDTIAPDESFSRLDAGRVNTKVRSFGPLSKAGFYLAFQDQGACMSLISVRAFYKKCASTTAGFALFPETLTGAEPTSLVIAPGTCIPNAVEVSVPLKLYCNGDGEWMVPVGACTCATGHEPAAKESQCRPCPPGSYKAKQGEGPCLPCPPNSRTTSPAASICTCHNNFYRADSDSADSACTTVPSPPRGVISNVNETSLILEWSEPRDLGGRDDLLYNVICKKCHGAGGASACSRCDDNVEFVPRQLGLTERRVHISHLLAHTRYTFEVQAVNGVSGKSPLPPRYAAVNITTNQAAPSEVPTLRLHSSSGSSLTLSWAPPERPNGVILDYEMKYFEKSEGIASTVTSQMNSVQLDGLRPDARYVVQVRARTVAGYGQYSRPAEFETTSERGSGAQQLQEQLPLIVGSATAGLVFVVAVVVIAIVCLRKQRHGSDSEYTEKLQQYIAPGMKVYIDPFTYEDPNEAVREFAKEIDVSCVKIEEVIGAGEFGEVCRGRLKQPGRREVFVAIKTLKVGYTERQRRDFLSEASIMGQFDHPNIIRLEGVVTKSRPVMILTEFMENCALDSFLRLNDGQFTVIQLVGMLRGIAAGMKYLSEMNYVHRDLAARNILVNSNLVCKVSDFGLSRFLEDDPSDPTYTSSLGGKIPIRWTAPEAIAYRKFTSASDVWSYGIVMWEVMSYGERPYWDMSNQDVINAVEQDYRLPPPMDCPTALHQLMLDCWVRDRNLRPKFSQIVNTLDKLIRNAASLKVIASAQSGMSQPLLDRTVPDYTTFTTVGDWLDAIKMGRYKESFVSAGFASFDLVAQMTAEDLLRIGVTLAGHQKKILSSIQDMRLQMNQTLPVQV

[13] = target: T3, Ephrin type-B receptor 3 (Homo sapiens); details: at 1 µM
[14] = target: T4, Ephrin type-B receptor 4 (Homo sapiens) (UniProt P54760); details: at 0.1 µM
T4 sequence (whole entry): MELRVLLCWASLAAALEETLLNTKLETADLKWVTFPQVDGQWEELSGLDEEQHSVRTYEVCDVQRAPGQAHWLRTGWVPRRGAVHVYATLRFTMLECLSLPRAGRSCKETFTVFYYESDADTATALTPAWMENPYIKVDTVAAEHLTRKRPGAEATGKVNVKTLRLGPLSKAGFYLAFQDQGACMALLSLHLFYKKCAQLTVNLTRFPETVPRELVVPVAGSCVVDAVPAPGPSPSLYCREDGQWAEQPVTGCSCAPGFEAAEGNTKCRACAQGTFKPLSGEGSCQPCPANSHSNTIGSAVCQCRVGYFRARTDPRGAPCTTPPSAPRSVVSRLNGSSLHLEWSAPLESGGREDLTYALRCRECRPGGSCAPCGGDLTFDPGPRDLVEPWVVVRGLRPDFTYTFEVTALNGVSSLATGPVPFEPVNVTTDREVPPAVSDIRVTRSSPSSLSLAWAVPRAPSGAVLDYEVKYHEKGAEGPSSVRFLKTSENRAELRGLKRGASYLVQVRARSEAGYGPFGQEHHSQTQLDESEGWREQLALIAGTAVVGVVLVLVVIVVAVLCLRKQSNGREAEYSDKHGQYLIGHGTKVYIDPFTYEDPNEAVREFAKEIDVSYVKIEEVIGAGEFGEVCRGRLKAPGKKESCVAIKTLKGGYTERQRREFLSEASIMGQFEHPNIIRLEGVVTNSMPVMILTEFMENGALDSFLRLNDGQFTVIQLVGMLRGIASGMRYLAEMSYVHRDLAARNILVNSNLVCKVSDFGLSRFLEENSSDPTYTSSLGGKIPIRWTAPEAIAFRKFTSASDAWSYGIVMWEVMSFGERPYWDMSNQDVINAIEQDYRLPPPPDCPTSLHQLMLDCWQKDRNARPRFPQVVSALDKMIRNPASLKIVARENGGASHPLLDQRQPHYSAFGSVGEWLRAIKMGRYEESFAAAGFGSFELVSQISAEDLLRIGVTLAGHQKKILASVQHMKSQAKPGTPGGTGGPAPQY

[15] = target: T4, Ephrin type-B receptor 4 (Homo sapiens); details: at 1 µM
[16] = target: Receptor tyrosine-protein kinase erbB-2 (Homo sapiens) (UniProt P04626); details: at 0.1 µM
Receptor tyrosine-protein kinase erbB-2 (Homo sapiens), sequence (P04626 whole entry): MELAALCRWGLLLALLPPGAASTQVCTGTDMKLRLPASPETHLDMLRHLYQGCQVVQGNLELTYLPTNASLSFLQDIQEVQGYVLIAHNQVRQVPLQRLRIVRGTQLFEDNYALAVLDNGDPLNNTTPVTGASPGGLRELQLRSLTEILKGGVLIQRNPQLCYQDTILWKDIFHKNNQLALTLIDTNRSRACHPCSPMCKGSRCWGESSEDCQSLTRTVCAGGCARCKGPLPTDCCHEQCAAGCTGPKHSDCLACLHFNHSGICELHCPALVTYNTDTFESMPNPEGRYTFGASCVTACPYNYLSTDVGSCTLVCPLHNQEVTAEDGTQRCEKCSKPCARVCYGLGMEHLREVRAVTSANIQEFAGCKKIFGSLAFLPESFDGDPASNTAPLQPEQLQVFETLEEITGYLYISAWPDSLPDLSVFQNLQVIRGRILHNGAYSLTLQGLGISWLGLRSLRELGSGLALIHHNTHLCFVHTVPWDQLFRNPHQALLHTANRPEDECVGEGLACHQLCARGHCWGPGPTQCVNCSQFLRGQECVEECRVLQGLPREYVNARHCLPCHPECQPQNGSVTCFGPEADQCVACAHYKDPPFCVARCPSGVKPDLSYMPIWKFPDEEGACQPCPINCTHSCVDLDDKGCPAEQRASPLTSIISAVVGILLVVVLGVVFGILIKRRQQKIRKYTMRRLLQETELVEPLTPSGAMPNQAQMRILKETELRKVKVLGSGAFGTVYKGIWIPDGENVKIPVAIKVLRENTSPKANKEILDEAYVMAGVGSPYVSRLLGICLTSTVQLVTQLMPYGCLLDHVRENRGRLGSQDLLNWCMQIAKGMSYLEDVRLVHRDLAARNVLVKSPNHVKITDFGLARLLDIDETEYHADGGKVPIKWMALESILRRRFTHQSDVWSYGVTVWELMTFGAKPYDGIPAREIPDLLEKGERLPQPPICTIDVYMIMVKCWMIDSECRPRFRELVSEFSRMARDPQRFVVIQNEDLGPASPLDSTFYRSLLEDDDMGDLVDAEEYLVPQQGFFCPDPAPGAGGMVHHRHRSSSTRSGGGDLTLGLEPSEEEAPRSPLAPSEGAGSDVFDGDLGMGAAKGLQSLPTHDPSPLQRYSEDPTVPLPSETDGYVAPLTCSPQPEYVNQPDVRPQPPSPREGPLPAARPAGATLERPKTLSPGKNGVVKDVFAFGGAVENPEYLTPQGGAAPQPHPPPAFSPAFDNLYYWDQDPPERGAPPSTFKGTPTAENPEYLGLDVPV

[17] = target: Receptor tyrosine-protein kinase erbB-2 (Homo sapiens) (UniProt P04626); details: at 1 µM
[18] = target: Receptor tyrosine-protein kinase erbB-4 (Homo sapiens) (UniProt Q15303); details: at 0.1 µM
Receptor tyrosine-protein kinase erbB-4 (Homo sapiens), sequence (Q15303 whole entry): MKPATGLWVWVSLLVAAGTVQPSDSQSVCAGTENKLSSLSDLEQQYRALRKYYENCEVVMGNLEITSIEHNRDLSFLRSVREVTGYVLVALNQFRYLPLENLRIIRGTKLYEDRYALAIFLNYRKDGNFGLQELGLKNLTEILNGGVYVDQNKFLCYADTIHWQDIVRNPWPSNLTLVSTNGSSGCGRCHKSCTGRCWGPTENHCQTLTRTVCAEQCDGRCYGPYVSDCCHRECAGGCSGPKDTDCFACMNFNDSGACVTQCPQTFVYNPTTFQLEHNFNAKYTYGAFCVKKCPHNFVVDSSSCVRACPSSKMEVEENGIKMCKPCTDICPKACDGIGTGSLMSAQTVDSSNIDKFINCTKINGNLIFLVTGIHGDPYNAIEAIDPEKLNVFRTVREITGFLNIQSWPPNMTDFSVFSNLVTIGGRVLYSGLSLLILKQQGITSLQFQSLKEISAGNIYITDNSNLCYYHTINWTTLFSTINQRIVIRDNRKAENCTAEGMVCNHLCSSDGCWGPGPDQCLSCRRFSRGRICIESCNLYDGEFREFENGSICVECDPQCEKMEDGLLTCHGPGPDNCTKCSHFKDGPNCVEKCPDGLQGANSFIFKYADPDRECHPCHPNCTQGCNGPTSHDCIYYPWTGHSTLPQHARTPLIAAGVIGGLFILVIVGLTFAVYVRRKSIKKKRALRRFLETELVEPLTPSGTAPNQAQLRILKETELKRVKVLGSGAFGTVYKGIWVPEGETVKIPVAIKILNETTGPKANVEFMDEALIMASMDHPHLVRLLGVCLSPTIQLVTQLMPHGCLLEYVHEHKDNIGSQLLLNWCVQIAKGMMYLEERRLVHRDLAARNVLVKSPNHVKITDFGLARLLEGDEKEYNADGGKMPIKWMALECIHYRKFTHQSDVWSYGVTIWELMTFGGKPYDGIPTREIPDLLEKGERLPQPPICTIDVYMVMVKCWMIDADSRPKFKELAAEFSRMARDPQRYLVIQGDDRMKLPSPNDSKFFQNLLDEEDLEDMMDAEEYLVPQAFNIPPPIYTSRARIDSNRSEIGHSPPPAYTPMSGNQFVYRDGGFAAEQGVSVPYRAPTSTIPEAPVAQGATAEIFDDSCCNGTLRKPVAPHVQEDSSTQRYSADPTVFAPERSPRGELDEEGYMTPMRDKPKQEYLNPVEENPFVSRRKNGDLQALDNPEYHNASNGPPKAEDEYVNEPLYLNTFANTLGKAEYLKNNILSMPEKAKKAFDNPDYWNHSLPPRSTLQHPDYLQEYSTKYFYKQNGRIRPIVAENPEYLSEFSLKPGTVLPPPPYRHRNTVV

[19] = target: Receptor tyrosine-protein kinase erbB-4 (Homo sapiens) (UniProt Q15303); details: at 1 µM
[20] = target: Tyrosine-protein kinase Fer (Homo sapiens) (UniProt P16591); details: at 0.1 µM;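 also: reported figures are averaged percent inhibition of FER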

Epidermal growth factor receptor (Homo sapiens), P00533 [L858R,T790M], sequence (P00533 whole entry T790M/L858R, looked up): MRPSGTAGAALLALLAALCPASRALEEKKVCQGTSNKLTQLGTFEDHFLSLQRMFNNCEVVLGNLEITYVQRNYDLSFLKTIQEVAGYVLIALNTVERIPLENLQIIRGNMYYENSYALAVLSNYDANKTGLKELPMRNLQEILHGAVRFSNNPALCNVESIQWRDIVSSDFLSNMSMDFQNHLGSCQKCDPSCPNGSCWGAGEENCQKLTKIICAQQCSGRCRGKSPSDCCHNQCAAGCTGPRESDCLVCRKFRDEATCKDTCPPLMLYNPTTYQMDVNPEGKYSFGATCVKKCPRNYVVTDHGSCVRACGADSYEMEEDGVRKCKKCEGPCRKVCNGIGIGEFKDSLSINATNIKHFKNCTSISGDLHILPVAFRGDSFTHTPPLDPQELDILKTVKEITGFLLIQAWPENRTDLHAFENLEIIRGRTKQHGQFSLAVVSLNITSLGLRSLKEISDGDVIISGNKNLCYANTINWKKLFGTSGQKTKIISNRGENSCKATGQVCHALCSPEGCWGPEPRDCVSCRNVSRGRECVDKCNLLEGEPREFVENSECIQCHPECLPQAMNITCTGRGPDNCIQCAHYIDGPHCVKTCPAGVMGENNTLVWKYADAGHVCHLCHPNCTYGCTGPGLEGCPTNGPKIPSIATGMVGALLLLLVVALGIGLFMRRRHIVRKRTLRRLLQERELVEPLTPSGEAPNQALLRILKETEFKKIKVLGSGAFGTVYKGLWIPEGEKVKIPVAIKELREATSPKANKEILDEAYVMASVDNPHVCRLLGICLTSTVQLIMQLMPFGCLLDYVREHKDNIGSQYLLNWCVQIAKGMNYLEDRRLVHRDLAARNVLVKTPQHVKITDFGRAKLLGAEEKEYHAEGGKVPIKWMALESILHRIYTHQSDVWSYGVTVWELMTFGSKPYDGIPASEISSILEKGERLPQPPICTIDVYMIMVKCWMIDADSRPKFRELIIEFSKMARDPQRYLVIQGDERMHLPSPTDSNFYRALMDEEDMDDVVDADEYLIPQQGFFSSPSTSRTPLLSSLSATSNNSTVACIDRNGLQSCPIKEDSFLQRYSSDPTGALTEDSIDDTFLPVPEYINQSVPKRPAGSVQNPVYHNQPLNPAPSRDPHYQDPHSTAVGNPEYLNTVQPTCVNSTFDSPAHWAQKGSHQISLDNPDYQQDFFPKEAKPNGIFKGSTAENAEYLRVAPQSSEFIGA

Row | SMILES | inhibition [1] [%] | inhibition [2] [%] | inhibition [3] [%] | inhibition [4] [%] | inhibition [5] [%] | inhibition [6] [%] | inhibition [7] [%] | inhibition [8] [%] | inhibition [9] [%] | inhibition [10] [%] | inhibition [11] [%] | inhibition [12] [%] | inhibition [13] [%] | inhibition [14] [%] | inhibition [15] [%] | inhibition [16] [%] | inhibition [17] [%] | inhibition [18] [%] | inhibition [19] [%] | inhibition [20] [%]
1 | COc1cccc(-n2ncc3c(N/N=C/c4ccncc4)ncnc32)c1 | 5.66 | 3.61 | 8.8 | 3.25 | 15.8 | 5.89 | 6.97 | 11.1 | 35.5 | 8.96 | 30.4 | 4.72 | 3.82 | 3.92 | 13.7 | 0.91 | 5.53 | 9.63 | 20.9 | 4.97
2 | NS(=O)(=O)c1ccc(N/C=C2\C(=O)Nc3ccc4ncsc4c32)cc1 | 0.85 | 4.07 | 3.15 | 1.01 | 1.66 | 3.37 | 6.86 | 8.05 | 22.4 | 9.09 | 18.1 | 2.97 | 4.36 | 0.08 | 8.11 | 2.78 | 5.6 | 8.52 | 10.8 | 0.16
3 | CCn1c(-c2nonc2N)nc2c(C#CCN)ncc(OCCCN)c21 | 5.94 | 3.07 | 5.28 | 5.32 | 1.78 | -2.35 | -1 | -3.41 | 3.82 | -6 | -5.25 | -7.45 | 1.18 | -2.64 | -2.62 | -3.17 | 3.87 | -7.51 | 2.14 | 5.14
4 | CCn1c(-c2nonc2N)nc2c(C#CC(C)(C)O)ncc(OC[C@@H]3CCCN3)c21 | -0.11 | 4.31 | -0.19 | 1.83 | 0.02 | 0.32 | -1.12 | -0.1 | 2.58 | -7.23 | -3.01 | -0.27 | 0.62 | -1.76 | 1.1 | 0.95 | 3.51 | 1.3 | 7.9 | -1.38
5 | CCn1c(-c2nonc2N)nc2c(C#CC(C)(C)O)nc(O[C@@H](CN)c3ccccc3)cc21 | -1.37 | 0.5 | -1.45 | -2.73 | -4.53 | -1.47 | -0.7 | -1.14 | -4.76 | -2.94 |  | 1.57 | -3.07 | -0.46 | 1.16 | -2.68 | -2.4 | 1.38 | 3.97 | 3.77
6 | COc1cc(C=NNc2ncnc3c2cnn3Cc2ccccc2)ccc1O | -3.25 | -1.62 | -0.48 | 15.6 | 32.4 | -4.93 | 3.27 | 6.93 | 21.7 | -3.14 | 9.74 | -7.53 | -0.1 | 4.81 | 7.15 | -6.92 | -3.2 |  |  | 3.46
7 | Cc1cc(-c2ccco2)cc(C)c1/C=C/c1cncc(-c2nn[nH]n2)c1 | 1.13 | -2.33 | 0.17 | 1.36 | 1.78 | -0.31 | 0.86 | 1.64 | 3.95 | -9.41 | 3.46 | 0.39 | 4.16 | 0.18 | 2.02 | 3.01 | 3.5 | 2.03 | 15.7 | 4.17
